What all share (assay): NCI-60 one-dose screen, 48 h (100 = growth as untreated, 0 = no growth, -100 = all killed)
Holding throughout (settings): 10 µM unless noted

For assay [1], the system named is SR leukemia.
In assay [2] the test system is RPMI-8226 leukemia.
Assay [3] deals with OVCAR-5 ovarian.
For assay [4], the system named is OVCAR-4 ovarian.
The test system of assay [5] is SK-OV-3 ovarian.
Assay [6] concerns IGROV1 ovarian.
Assay [7] has as its system OVCAR-3 ovarian.
Assay [8] relates to HS 578T breast.
The subject of assay [9] is NCI/ADR-RES ovarian.
Assay [10] deals with OVCAR-8 ovarian.

About 83,000 compounds went through this panel and 20% of them were active in at least one assay; those are over-represented in the sample as a whole.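 96-well plates, one dose, 48 hours. Percent growth reported; active if below 10.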 Values without a mark were called inactive. The source made the active and inactive calls.

`N=C(N)c1ccc(OCCCCCCCCCCOc2ccc(C(=N)N)cc2)cc1`: the growth in [1] was -60.4% (active); in assay [2], -59.8% (active); in assay [3], -91.5% (active); in assay [4], -95.8% (active); in [5], -91.4% (active); in assay [6], -80.7% (active). The values for the growth in assay [7], in assay [8] and in [9] were -92.4% (active), -56.9% (active) and 87.1%, respectively.
For `O=C(N/N=C/c1ccc(Oc2ccccc2)cc1)c1cnn2c1NC(c1ccccc1)C2` (stereo not drawn), the growth is 31% in assay [1]; 75.7% in [2]; 78% in [3]; 26.6% in [4]; 48.5% in assay [5]; 59.3% in [6]. Moreover, the growth is -32.6% (active) in assay [7], 32.3% in assay [8] and 68.7% in assay [9].
`O=C1c2cccc3c(-c4ccc5c(c4)ncn5C4CCCCC4)ccc(c23)C(=O)N1CCO`: the growth in assay [1] was 84.7%; in assay [2], 66.3%; in assay [4], 86%; in assay [5] it was 109%; in assay [6], 96.2%; in assay [7], 88.9%. The figures for the growth in assay [8] and in [9] were 94.7% and 89.1%, respectively.
With `COc1ccc(/C=C/c2nc(Nc3ccc(S(=O)(=O)NC(C)=O)cc3)c3ccccc3n2)cc1`, the growth in assay [1] was 53.9%; in assay [2], 76.9%; in [3] it was 72.5%; in [4], 79.4%; in assay [5], 90.2%; in [6] it was 91.6%. Further, the growth in [7] was 95.5%; in assay [8], 82.8%; in assay [9] it was 85.9%.
As to `COc1cc2oc(-c3cccc(C(=O)Nc4ccccc4)c3)cc(=O)c2c(O)c1OC`, the growth was 95.7% in assay [1]; 83.5% in [2]; 94.4% in [3]; -20.2% (active) in assay [4]; 15% in [5]; 85.4% in [6]. The growth in [7] was 70.1%; in assay [8] it was 11.1%.
On to `Cc1ccc(C(=O)/C(=C/c2ccc([N+](=O)[O-])cc2)SCc2ccc(Cl)cc2)cc1`, for which the growth in assay [1] was 11.4%; in [2], -32.7% (active); in [3], 85.1%; in [4] it was 58.8%; in assay [5], 101%; in [6], 74.7%. The results for the growth in assay [7], in [8] and in assay [9] were 47.6%, 88.2% and 72%, respectively.
On to `CCOC(=O)[C@@H](C)C[C@H](Cc1ccccc1)NC(=O)c1csc([C@@H](C[C@H](C(C)C)N(C)C(=O)[C@@H](NC(=O)[C@H]2C[C@H](O[Si](C)(C)C(C)(C)C)CCN2C)C(C)C)OC(C)=O)n1`, for which the growth was -13.9% [9.25 µM] (active) in assay [1]; -32.7% [9.25 µM] (active) in [2]; 9.08% [9.25 µM] (active) in assay [3]; 17.3% [9.25 µM] in assay [4]; -2.86% [9.25 µM] (active) in [5]; 15.7% [9.25 µM] in assay [6]. For the same compound, the figures for the growth in assay [7], in assay [8] and in [9] were 1.08% [9.25 µM] (active), -17.7% [9.25 µM] (active) and -3.17% [9.25 µM] (active), respectively.
In the case of `CC(=O)[C@@H]1CC[C@]2(CO)CC[C@]3(C)[C@H](CC[C@@H]4[C@@]5(C)CCCNC(C)(C)[C@@H]5CC[C@]43C)[C@@H]12`, the growth in assay [1] was 86.8%; in [2] it was 98.6%; in assay [3], 102%; in [4], 101%; in [5], 122%; in assay [6], 99.1%. Also, the growth in assay [7] is 97.2%; in assay [8], 96.1%; in assay [9], 96.4%.
As for `CCCCOc1ccc(/C=N/Nc2cc(C)nc3ccc(Br)cc23)cc1`, the growth in assay [1] is -9.77% (active); in assay [2], -15.9% (active); in [3], 100%; in assay [4] it was 44%; in [5], 91.5%; in assay [6], 10%. Moreover, the growth in assay [7] was -53% (active); in assay [8], 86.8%; in assay [9], 83.8%.
On to `COc1ccc(CNCCN2C(=O)c3ccc4c5c(ccc(c35)C2=O)C(=O)N(CCNCc2ccc(OC)c(OC)c2OC)C4=O)c(OC)c1OC`, for which the growth in assay [1] is -23.2% (active); in assay [2], -25% (active); in assay [3], -60.1% (active); in assay [4], -94.1% (active); in assay [5], 58%; in assay [6], -29.9% (active). Moreover, the growth was -42.8% (active) in assay [7], -34.6% (active) in assay [8] and -3.82% (active) in assay [9].
Take `N=C1C(c2nc3ccccc3s2)=C(O)CN1c1cc(Cl)cc(Cl)c1`: the growth is 7.21% (active) in assay [1]; 67.2% in assay [10]; 87% in [3]; 131% in assay [4]; 99.4% in assay [5]; 52.5% in assay [6]. Besides, the growth in [7] was 87.2%; in assay [8], 52.7%; in [9], 78.9%.
With `NS(=O)(=O)c1ccc(Cn2c(SCC(=O)N/N=C/c3ccccc3O)nc3ccccc3c2=O)cc1`, the growth was 26.6% in assay [1]; 49.7% in assay [2]; 68.4% in [3]; 40.7% in assay [4]; 73% in [5]; 62.3% in assay [6]. In addition, the growth in assay [7] was 13.4%; in assay [8], 71.6%; in [9] it was 98.3%.
Regarding `O=C(NNc1nc2c(F)cccc2n2cccc12)c1cnccn1`, the growth in assay [1] was 7.37% (active); in assay [2], 10.6%; in [3] it was 39%; in assay [4], 28.1%; in [5], 28.4%; in [6] it was 21.1%. In addition, the growth in [7] was 23.2%; in assay [8], 77.3%; in assay [9], 3.12% (active).
Consider `COc1cc(NC(C)CCCNC(=O)CCC(=O)NCCCNCCCCCCCCNCCCNC(=O)CCC(=O)NCCCC(C)Nc2cc(OC)cc3cccnc23)c2ncccc2c1` (stereo not drawn), for which the growth was 107% in assay [1]; 53.5% in assay [2]; 66.8% in [3]; 18.1% in [4]; 59.1% in assay [6]; 39.8% in assay [7]. The growth in assay [8] was 75%; in assay [9], 91.7%.

The values above are taken from PubChem BioAssay (NCI).
